{"source": "PubChem BioAssay AID624296", "about": "(National Center for Advancing Translational Sciences (NCATS), 2012)", "note": "Among all 350,000 compounds or so, about 9,900 (2.8%) were called active. Not shown: some 15% with an inconclusive outcome. The entries come from a sample that favours actives as a whole. Values without a mark were called inactive. The call rests on the fitted dose curve; in most records, active means well fitted activation curve with a large enough effect; inconclusive means small, poorly fitted or top-dose-only effect; inactive means no such curve, though single readings can be large or run the other way."}
{"experiment": "A quantitative high throughput screen for small molecules that induce DNA re-replication in MCF 10a normal breast cells; further: nearly all actives have a fitted effect of over 50% in size; further: potency means the concentration at half of the fitted maximal effect; on activity, positive = re-replication: % of control where 0% means no effect.", "conditions": "MCF 10A DNA re-replication, Hoechst nuclear intensity, 48 h; series mostly up to 46.1 µM; activity, positive = re-replication: at the top concentration"}
{"compound": "CCOC(=O)CNC(=O)N1c2ccccc2Sc2ccccc21", "activity, positive = re-replication": "-0.866%"}
{"compound": "CS(=O)(=O)Nc1ccc(C2=NN(S(C)(=O)=O)C(c3cccs3)C2)cc1", "note": "(stereo not given)", "activity, positive = re-replication": "1.04%"}
{"compound": "Cc1ccc(-c2noc(CC(c3ccccc3)c3ccccc3)n2)cc1", "activity, positive = re-replication": "19.8%"}
{"compound": "Cc1oc2cc(Br)c(O)c(Br)c2c1C(=O)c1ccccc1", "activity, positive = re-replication": "3.43%"}
{"compound": "O=C(NCCN1CCOCC1)c1ccc2c(c1)N(Cc1ccc(Cl)cc1)CCS2", "activity, positive = re-replication": "-0.362%"}
{"compound": "COc1cc2c(cc1OC)C1C(=O)c3cc(OS(C)(=O)=O)c(OC)cc3C1N(C)C2=O", "note": "(stereo not given)", "activity, positive = re-replication": "11.8%"}
{"compound": "CC1(C)CC(=O)C=C(c2cccc3c2Oc2ccccc2S3)C1", "activity, positive = re-replication": "20.6%"}
{"compound": "CNS(=O)(=O)c1cccc(C(=O)OCCCC(=O)c2ccccc2)c1", "activity, positive = re-replication": "12.4%"}
{"compound": "O=C(CC(O)(C(F)(F)F)C(F)(F)F)Nc1ccc(Cl)c(Cl)c1", "Potency": "5.8 µM (active)"}
{"compound": "Cc1nc(N)sc1-c1ccccc1", "activity, positive = re-replication": "-9.51%"}
{"compound": "CCOC(=O)CSC1=C(C#N)C(c2sccc2C)CC(=O)N1", "note": "(stereo not given)", "Potency": "2 µM (active)"}
{"compound": "O=C(Nc1cccc2ncccc12)c1ccc(-c2ccc(Cl)cc2Cl)o1", "activity, positive = re-replication": "15.5%"}
{"compound": "O=C(CSc1nc2ccccc2c(=O)[nH]1)Nc1nc(-c2ccc(Br)cc2)cs1", "activity, positive = re-replication": "16.4%"}
{"compound": "COc1ccc(Nc2ccc3ccccc3c2)cc1", "Potency": "23.1 µM (active)"}
{"compound": "CC[C@]12c3[nH]c4cc(CCC(=O)N(C)C)ccc4c3CCN1C(=O)[C@@H](CC(=O)NCCCn1ccnc1)C[C@@H]2C(=O)N1CCN(C(=O)C2CC2)CC1", "activity, positive = re-replication": "1.8%"}
{"compound": "COc1ccc(/C=C/C(=O)OCC(=O)Nc2cccc(Oc3ccccc3)c2)c(OC)c1", "activity, positive = re-replication": "-5.63%"}
{"compound": "O=c1cc(-c2ccccc2)[nH]c2cc(F)ccc12", "Potency": "1.3 µM (active)"}
{"compound": "Cc1c(Cl)cnc(NC(=O)COC(=O)C2CCCC2)c1Cl", "activity, positive = re-replication": "-0.757%"}
{"compound": "O=C(NCC1CCCO1)c1ccc(S(=O)(=O)Nc2ccc(F)cc2)cc1", "note": "(stereo not given)", "activity, positive = re-replication": "5.39%"}
{"compound": "COc1cc2c(cc1OC)C(c1ccc(C)o1)CC(=O)N2", "note": "(stereo not given)", "activity, positive = re-replication": "-6.53%"}
{"compound": "O=C1C=CN2CCCC2CC1", "note": "(stereo not given)", "activity, positive = re-replication": "3.86%"}
{"compound": "CCOC(=O)C1CCCN(C(=O)CSc2nnc3nc(C)cc(C)n23)C1", "note": "(stereo not given)", "activity, positive = re-replication": "-3.48%"}
{"compound": "CS(=O)(=O)c1ccc(Cl)c(NC(=O)Nc2ccccc2)c1", "activity, positive = re-replication": "2.54%"}
{"compound": "COc1ccccc1-c1sc2ccccc2c1C#CC1(O)CCCCC1", "Potency": "18.4 µM (active)"}
{"compound": "CN(CCc1ccccc1)C(=O)c1cccc(NC(=O)Cc2cccc(NC(=O)C3CCCN(C(=O)CCc4ccccc4)C3)c2)c1", "note": "(stereo not given)", "activity, positive = re-replication": "3.16%"}
{"compound": "CCn1c(/C=C/c2ccc([N+](=O)[O-])o2)nc2ccccc2c1=O", "Potency": "20.6 µM (active)"}
{"compound": "Cc1noc(C)c1NC(=O)Nc1cccc2c1O[C@H](CN(C)S(=O)(=O)c1c(C)noc1C)[C@@H](C)CN([C@H](C)CO)C2=O", "activity, positive = re-replication": "1.25%"}
{"compound": "CCOC(=O)C1=C(CN2CCc3ccccc32)NC(=O)NC1c1cccc([N+](=O)[O-])c1", "note": "(stereo not given)", "activity, positive = re-replication": "-3.56%"}
{"compound": "Cc1ccc(Nc2nnc(SC(C)C(=O)NC3CC3)s2)cc1", "note": "(stereo not given)", "activity, positive = re-replication": "-7.06%"}
{"compound": "O=C1COc2ccc(C(=O)COC(=O)CCOc3ccccc3)cc2N1", "activity, positive = re-replication": "1.68%"}
{"compound": "COCc1cc(C)nc2sc(C(=O)NC3CCCCC3)c(N)c12", "activity, positive = re-replication": "27.3%"}
{"compound": "O=C(Nc1ccccc1N1CCCCC1)c1ccc2nccnc2c1", "Potency": "20.6 µM (active)"}
{"compound": "O=[N+]([O-])c1cccc(/C([O-])=C(/C(=S)Nc2ccccc2F)[n+]2ccccc2)c1", "activity, positive = re-replication": "-4.73%"}
{"compound": "Cc1ccc2c(O)c(Cc3ccccc3)c(=O)[nH]c2n1", "activity, positive = re-replication": "-29.4%"}
{"compound": "c1ccc(CSc2ncnc3c2sc2nc(N4CCOCC4)c4c(c23)CCCC4)cc1", "activity, positive = re-replication": "7.01%"}
{"compound": "CCc1nnc(NC(=O)c2cc(S(=O)(=O)N3CCN(CC)CC3)ccc2Cl)s1", "activity, positive = re-replication": "-8.12%"}
{"compound": "COc1ccc(CN(C)C(=O)c2cc(-c3ccc(C)cc3C)nc3ccccc23)c(OC)c1OC", "Potency": "23.1 µM (active)"}
{"compound": "O=C(C1=C[C@H](c2coc3ccccc3c2=O)C[C@H](OCc2ccc(CO)cc2)O1)N1CCOCC1", "activity, positive = re-replication": "12.5%"}
{"compound": "C/C(=N/OC(=O)c1c(-c2c(F)cccc2Cl)noc1C)c1cnccn1", "activity, positive = re-replication": "-1.23%"}
{"compound": "Cc1noc(C)c1S(=O)(=O)N(C)C[C@H]1Oc2ccc(NC(=O)C3CC3)cc2C(=O)N([C@H](C)CO)C[C@@H]1C", "activity, positive = re-replication": "-4.09%"}
{"compound": "CCc1c(Nc2ccccc2C)nc(N)[nH]c1=O", "activity, positive = re-replication": "-6.06%"}
{"compound": "Nc1ncnc2c1cnn2C1CC(O)C(CO)O1", "note": "(stereo not given)", "activity, positive = re-replication": "-2.15%"}
{"compound": "COc1ccc(CNC(=O)C[C@H]2C[C@H](C(=O)N3CCOCC3)[C@@]3(C)c4[nH]c5cc(CCC(=O)N(C)C)ccc5c4CCN3C2=O)cc1OC", "activity, positive = re-replication": "-2.67%"}
{"compound": "Cc1ccc(N=C2NC(=O)/C(=C/C=C/c3ccco3)S2)cc1C", "Potency": "7.31 µM (active)"}
{"compound": "Cc1cccc(OCc2nnc(SCc3nc4cc(C(F)(F)F)ccc4c(=O)[nH]3)o2)c1", "Potency": "5.8 µM (active)"}
{"compound": "CN(CC(=O)NCCc1ccc(S(N)(=O)=O)cc1)CC(=O)Nc1ccc(Cl)cc1", "activity, positive = re-replication": "13.7%"}
{"compound": "Cc1noc(C)c1NC(=O)Nc1ccc2c(c1)C(=O)N([C@H](C)CO)C[C@H](C)[C@@H](CN(C)C(=O)Nc1ccccc1)O2", "activity, positive = re-replication": "-0.387%"}
{"compound": "FC(F)(F)c1cc(-c2ccco2)nc(NCc2ccc(Cl)cc2)n1", "Potency": "16.4 µM (active)"}
{"compound": "CCCn1c(=O)c(-c2ccccc2)c(O)c2ccccc21", "activity, positive = re-replication": "7.08%"}
{"compound": "CC(C)CCN1CCN=C1N(C)C", "activity, positive = re-replication": "-20.8%"}
{"compound": "COc1cc(N)c(Cl)cc1C(=O)OCC(=O)c1ccc2c(c1)NC(=O)CO2", "activity, positive = re-replication": "8.09%"}
{"compound": "Cc1cc(C)nc(S/C=C/C(=O)c2ccccc2)n1", "Potency": "1.3 µM (active)"}
{"compound": "CCCC(O)(c1ccccc1)C(c1ccccc1)c1ccccn1", "note": "(stereo not given)", "activity, positive = re-replication": "-1.11%"}
{"compound": "CC(=O)NCC(=O)NC1CCCc2c1cnn2-c1ccccc1F", "note": "(stereo not given)", "activity, positive = re-replication": "-1.44%"}
{"compound": "CC(C)(C)c1ccc(/C=C/C(=O)NC2CCS(=O)(=O)C2)cc1", "note": "(stereo not given)", "Potency": "0.92 µM (active)"}
{"compound": "O=C(CN1C(=O)NC2(CCOc3ccccc32)C1=O)Nc1cccc([N+](=O)[O-])c1", "note": "(stereo not given)", "activity, positive = re-replication": "-0.599%"}
{"compound": "O=C(CSc1nc2[nH]ncc2c(=O)[nH]1)Nc1ccc(F)cc1", "activity, positive = re-replication": "1.6%"}
{"compound": "O=C(Cc1cccc2ccccc12)NCCC1=CCCCC1", "activity, positive = re-replication": "-2.42%"}
{"compound": "O=C1C(=O)N(c2ccccc2)C(c2ccccc2)C1c1ccccc1", "note": "(stereo not given)", "activity, positive = re-replication": "21.6%"}
{"compound": "COc1ccc(Sc2nc(-c3ccccc3)ncc2OC)cc1", "activity, positive = re-replication": "-0.264%"}
{"compound": "CC(Nc1ccc([N+](=O)[O-])cc1[N+](=O)[O-])c1ccccc1", "note": "(stereo not given)", "activity, positive = re-replication": "24.8%"}
{"compound": "CC(C)(C)c1ccc(C(=O)NCC(=O)OCN2C(=O)c3ccccc3C2=O)cc1", "activity, positive = re-replication": "-182% [at 0.0737 µM]"}
{"compound": "Fc1ccccc1COc1cccc2cccnc12", "activity, positive = re-replication": "16.7%"}
{"compound": "COc1ccc(CC(=O)NC(C)c2ccc(Cl)c(Cl)c2)cc1S(=O)(=O)N1CCOCC1", "note": "(stereo not given)", "activity, positive = re-replication": "-1.21%"}
{"compound": "O=C(COC(=O)c1cc(S(=O)(=O)N2CCOCC2)ccc1F)NC1CC1", "activity, positive = re-replication": "-0.372%"}
